Experimental findings from PubChem BioAssay (NCATS) are described below.

Experiment [1] concerns the target Lysosomal acid glucosylceramidase (Homo sapiens) (UniProt P04062). The experiment in a line: Glucocerebrosidase-p2 (AID 348; in the data active = potency below about 10 µM; also: potency is read from the fitted curve at half-maximal effect). As to conditions: purified GBA, blue fluorogenic substrate, 40 min. The method, boiled down:
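Normal human glucocerebrosidase (0.2 nM) with blue fluorogenic substrate (80 uM final) in citrate/phosphate pH 5.9 with 10mM sodium taurocholate, 0.01% tween-20; 40 min RT, NaOH/glycine stop; fluorescence Ex 365/Em 440; AC50 from a titration from 0.6 nM upwards.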

A short description of experiment [2]: AP1 Signaling Pathway (AID 357).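 Also: ME-180 reporter cells stimulated with EGF at its EC50 level; % is scaled to controls: 0 for no effect and ±100 for the full control effect.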 To be noted: ME-180 AP-1-bla reporter, EGF-induced, beta-lactamase ratio, 5 h; at 7.69 µM (top of the series) unless noted. The method, boiled down: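 Beta-lactamase reporter under AP-1 response element, ME-180 background. Stimulus: EC50 EGF. Compound exposure 5 h, 37 °C. Detection: CCF4, 2.5 h RT, 460/530 nm. Values: AC50 from titration.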

Experiment [3] deals with Cytochrome P450 1A2 (Homo sapiens) (UniProt P05177). The experiment in a line: p450-cyp1a2 (AID 410; calls by dose curve; also: potency is read from the fitted curve at half-maximal effect;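 as to activity change, negative = inhibition: -100% = full effect of reference inhibitor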). As to conditions: recombinant CYP1A2, luciferin-ME demethylation, luminescence; series mostly up to 57 µM. The method in brief: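 Luminescent demethylation readout: Luciferin-ME (100uM, equal to Km) turned over by 20nM CYP1A2 for 60 min at room temperature after NADPH regeneration addition, following 10 min compound preincubation. Normalization used 57 uM furafylline as full inhibition.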
Chain of Cytochrome P450 1A2 (Homo sapiens) (P05177 whole entry, looked up): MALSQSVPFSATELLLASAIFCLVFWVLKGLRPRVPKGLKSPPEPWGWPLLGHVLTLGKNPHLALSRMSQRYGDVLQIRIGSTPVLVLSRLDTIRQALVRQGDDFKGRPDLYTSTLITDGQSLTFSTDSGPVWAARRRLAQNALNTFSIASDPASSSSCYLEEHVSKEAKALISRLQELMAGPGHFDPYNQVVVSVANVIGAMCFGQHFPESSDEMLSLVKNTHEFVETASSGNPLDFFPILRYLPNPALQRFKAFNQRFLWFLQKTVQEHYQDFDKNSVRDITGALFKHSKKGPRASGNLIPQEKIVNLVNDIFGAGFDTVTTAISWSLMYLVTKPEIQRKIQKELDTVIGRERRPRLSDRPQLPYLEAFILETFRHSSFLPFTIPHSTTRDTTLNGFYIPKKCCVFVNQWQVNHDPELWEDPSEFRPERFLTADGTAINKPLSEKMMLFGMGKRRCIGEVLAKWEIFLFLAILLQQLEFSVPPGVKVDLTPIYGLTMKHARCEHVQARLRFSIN

Experiment [4] can be described thus: Stat Signaling Pathway (AID 446).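 Also: ME-180 cervical cancer cells given 40 pM IL-6 alongside compound; SIE-controlled beta-lactamase reporter measured as 460/530 nm FRET emission ratio; % is scaled to controls: 0 for no effect and ±100 for the full control effect.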 As to conditions: ME-180 (cervical carcinoma) SIE beta-lactamase reporter, IL-6 stimulated, 5 h; at 7.69 µM (top of the series) unless noted. The method in brief:
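Overnight-plated ME-180 cells bearing a STAT Inducible Element beta-lactamase reporter; 5 h co-exposure to compound and 40 pM IL-6; values normalized to 300 pM IL-6 and 125 nM JAK inhibitor controls.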

Experiment [5] deals with Glucocorticoid receptor (Homo sapiens) (UniProt P04150). Nature of the experiment: GR-EFC Redistribution (AID 451; calls by dose curve; also: potency is read from the fitted curve at half-maximal effect). To be noted: CHO-K1 GR-EFC translocation, beta-gal luminescence, 2 h. The method in brief:
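CHO-K1 cells expressing nuclear EA and GR-ED fragments of b-gal; compounds titrated up to 46 uM final, 2 h at 37 C. GR nuclear translocation read as complemented b-gal luminescence after 1 h RT detection.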

The target of experiment [6] is Mitogen-activated protein kinase 10 (Mus musculus) (UniProt Q61831). Nature of the experiment: JNK3 AlphaScreen Assay (AID 530).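 Also: kinase came from lysate of stimulated human HepG2 cells; signal reports phosphorylation of biotinylated GST-cJun 1-79 at Ser73 with 10 µM ATP; % is scaled to controls: 0 for no effect and ±100 for the full control effect.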 To be noted: JNK3 lysate, c-Jun phosphorylation; series mostly up to 57.1 µM. The method in brief: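 Activity was read by AlphaScreen after JNK3-containing HepG2 lysate (cytokine pre-activated) phosphorylated biotinylated GST-cJun with 10 uM ATP at room temperature. Phospho-Ser73 cJun antibody with Protein-A acceptor beads provided detection.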

Experiment [7] concerns the target 3',5'-cyclic-AMP phosphodiesterase 4B (Homo sapiens) (UniProt Q07343). The experiment in a line: qHTS Assay for Inhibitors of PDE-IV (AID 607; active = well fitted activation curve with a large enough effect in the main read-out, with a control signal flat, not every such curve was filed as active; also: % of control where 0% means no effect). As to conditions: HEK293 ACTOne CNG channel cells, membrane potential fluorescence; series mostly up to 22.9 µM. The method, boiled down:
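Live HEK293 cells with a modified cyclic nucleotide-gated (CNG) channel report intracellular cAMP via membrane-potential dye fluorescence (ex 535/em 590 nm). Endogenous PDE-IV was targeted. Compounds were tested at up to 22.9 uM final; RO 20-1724 100 uM served as control.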

The nature of experiment [8]: qHTS Assay for Lipid Storage Modulators (AID 1519; calls by dose curve). To be noted: Drosophila S3 cells, BODIPY lipid droplet/cell ratio, laser cytometry, cells loaded with oleic acid; for activity change, negative = inhibition: at 57.5 µM (top of the series). The method in brief:
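Cells seeded at 5,000 per well were treated with compounds over a concentration series and loaded with oleic acid (400 uM, as added). Lipid droplet fluorescence (488 nm excitation, 500-530 nm channel) was read by laser-scanning cytometry and normalized to 20 uM Triacsin C.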

Experiment [9] in a line: Primary qHTS for small molecule stabilizers of the endoplasmic reticulum resident proteome: Secreted ER Calcium Modulated Protein (SERCaMP) assay (AID 1508630; active = well fitted curve in the direction sought with a large enough effect; an effect the other way counts as inactive or inconclusive; also: % is scaled to controls: 0 for no effect and ±100 for the full control effect). To be noted: SH-SY5Y GLuc-SERCaMP (Gaussia luciferase released on ER calcium loss) secretion, thapsigargin, luminescence; series mostly up to 38.4 µM. The method, boiled down: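 The SH-SY5Y reporter protocol was run at 3 concentrations up to 38.3 uM (primary) or 11 concentrations (follow-up): 16 h compound, 100 nM thapsigargin for 4 h, then extracellular luciferase luminescence.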

The target in experiment [10] is Glucocorticoid receptor (Homo sapiens) (UniProt P04150). The experiment in a line: GR-GFP Redistribution (AID 450;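 active = compounds whose dose series gives a full or clear partial fitted curve of increased nuclear translocation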; also: potency is read from the fitted curve at half-maximal effect). As to conditions: U2OS GR-GFP nuclear translocation, laser cytometry, 2 h.
Chain of Glucocorticoid receptor (Homo sapiens) (P04150 whole entry, looked up, the tested form may be a part): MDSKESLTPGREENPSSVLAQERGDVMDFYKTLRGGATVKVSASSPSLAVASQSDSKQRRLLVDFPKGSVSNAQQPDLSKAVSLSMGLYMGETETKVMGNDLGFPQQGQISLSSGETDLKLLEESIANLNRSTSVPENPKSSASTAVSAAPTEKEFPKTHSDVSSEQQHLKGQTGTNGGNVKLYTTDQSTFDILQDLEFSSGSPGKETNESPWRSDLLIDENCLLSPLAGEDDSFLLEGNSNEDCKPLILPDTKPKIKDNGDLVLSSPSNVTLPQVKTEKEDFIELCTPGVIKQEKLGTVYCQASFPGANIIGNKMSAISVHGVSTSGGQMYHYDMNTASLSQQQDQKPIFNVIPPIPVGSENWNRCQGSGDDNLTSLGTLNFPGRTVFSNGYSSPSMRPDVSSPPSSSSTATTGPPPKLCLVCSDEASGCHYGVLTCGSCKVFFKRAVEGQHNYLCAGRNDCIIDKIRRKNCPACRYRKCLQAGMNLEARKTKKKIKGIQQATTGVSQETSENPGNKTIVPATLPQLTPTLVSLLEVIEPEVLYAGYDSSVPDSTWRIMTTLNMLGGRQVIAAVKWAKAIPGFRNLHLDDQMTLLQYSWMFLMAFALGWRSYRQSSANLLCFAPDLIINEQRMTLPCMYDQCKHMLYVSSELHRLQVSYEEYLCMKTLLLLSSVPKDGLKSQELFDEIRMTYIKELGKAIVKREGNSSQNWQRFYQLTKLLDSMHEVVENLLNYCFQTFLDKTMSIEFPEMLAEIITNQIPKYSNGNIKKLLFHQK
Experiment [11] deals with Cytochrome P450 3A4 (Homo sapiens) (UniProt P08684). Nature of the experiment: qHTS Assay for Activators of Cytochrome P450 3A4 (AID 885; active = well fitted curve in the direction sought with a large enough effect; an effect the other way counts as inactive or inconclusive; also: nearly all actives have a fitted effect of over 65% in size). To be noted: recombinant CYP3A4, Luciferin-PPXE luminescence, 60 min; series mostly up to 57.1 µM. The method in brief: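 Using 20nM recombinant human CYP3A4 in potassium phosphate (200mM), substrate Luciferin-PPXE at 25uM, luminescent luciferin detection followed a 60-min RT NADPH reaction; data scaled to 57 uM ketoconazole.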
Chain of Cytochrome P450 3A4 (Homo sapiens) (P08684 whole entry, looked up): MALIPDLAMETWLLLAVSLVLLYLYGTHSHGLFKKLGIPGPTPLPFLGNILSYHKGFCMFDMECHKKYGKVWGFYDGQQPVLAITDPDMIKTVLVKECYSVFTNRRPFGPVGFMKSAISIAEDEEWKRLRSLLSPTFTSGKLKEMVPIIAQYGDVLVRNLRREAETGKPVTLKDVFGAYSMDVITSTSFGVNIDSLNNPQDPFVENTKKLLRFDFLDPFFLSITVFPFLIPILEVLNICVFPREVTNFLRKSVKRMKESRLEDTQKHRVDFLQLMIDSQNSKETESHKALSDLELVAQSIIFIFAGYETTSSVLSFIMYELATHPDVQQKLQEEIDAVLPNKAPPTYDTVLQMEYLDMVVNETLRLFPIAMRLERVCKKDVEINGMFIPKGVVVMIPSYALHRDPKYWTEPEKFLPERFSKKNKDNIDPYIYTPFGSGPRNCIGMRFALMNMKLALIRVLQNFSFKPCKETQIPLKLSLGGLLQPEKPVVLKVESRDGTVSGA

The nature of experiment [12]: Confirmation and Secondary Assay for Modulators of Hemoglobin Beta Chain Splicing at IVS2 654 locus (AID 910; active = well fitted curve in the direction sought with a large enough effect; an effect the other way counts as inactive or inconclusive;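 also: HeLa cells stably carrying EGFP split by mutant beta-globin IVS2-654 intron; % of control where 0% means no effect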). As to conditions: HeLa EGFP-654 splicing reporter, GFP fluorescence, 48 h; series mostly up to 38.3 µM. The method in brief: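 HeLa cells stably expressing EGFP interrupted by β-globin IVS2-654 intron, seeded overnight in Opti-MEM/2% FCS, then treated 2 days at 37 °C. Restored splicing read as total peak GFP intensity per well by laser scanning cytometry (488 nm excitation, 500–520 nm emission); 500 nM antisense PNA as control.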

A short description of experiment [13]: Confirmation and Secondary Assay for Modulators of Hemoglobin Beta Chain Splicing at IVS2 705 locus (AID 930; active = well fitted curve in the direction sought with a large enough effect; an effect the other way counts as inactive or inconclusive;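 also: HeLa cells stably expressing the EGFP-705 splicing reporter; GFP fluorescence per well restored by corrected splicing of the IVS2-705 intron in EGFP; % of control where 0% means no effect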). As to conditions: HeLa EGFP-705 splicing reporter, GFP fluorescence, 48 h; series mostly up to 38.3 µM. The method, boiled down:
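First, HeLa EGFP-705 cells are seeded at 500/well in Optimem with 2% FCS and left overnight. Next, compound or DMSO is added for 2 days. Finally wells are laser-scanned and total peak GFP intensity scored.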

In experiment [14] the target is Ubiquitin carboxyl-terminal hydrolase 1 (Homo sapiens) (UniProt O94782). Nature of the experiment: Inhibitors of USP1/UAF1: Pilot qHTS (AID 504865; active = well fitted curve in the direction sought with a large enough effect; an effect the other way counts as inactive or inconclusive;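 also: rhodamine fluorescence freed from ubiquitin-rhodamine substrate followed over time; top concentration of the series differs between compounds; % is scaled to controls: 0 for no effect and ±100 for the full control effect; nearly all actives have a fitted effect of over 35% in size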). As to conditions: purified USP1/UAF1, Ub-rhodamine cleavage fluorescence; series mostly up to 54.9 µM. The method in brief:
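USP1/UAF1 complex at 1 nM preincubated 15 min at room temperature with compound, then Ub-Rho substrate added at 150 nM final. Fluorescence (480/540 nm) read kinetically in 50 mM HEPES pH 7.8, 0.5 mM EDTA, 1 mM TCEP, 0.1 mg/ml BSA, 0.01% Tween-20.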

In experiment [15] the target is Cytochrome P450 2D6 (Homo sapiens) (UniProt P10635). Nature of the experiment: qHTS Assay for Inhibitors and Substrates of Cytochrome P450 2D6 (AID 891; active = well fitted curve in the direction sought with a large enough effect; an effect the other way counts as inactive or inconclusive; also: potency is read from the fitted curve at half-maximal effect; nearly all actives have a fitted effect of over 60% in size). As to conditions: recombinant CYP2D6, luciferin-ME EGE luminescence; series mostly up to 57.1 µM. The method, boiled down:
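Luminescent read-out of luciferin formed by 5 nM human CYP2D6 demethylating 30 uM Luciferin-ME EGE (Km level) over 60 min at room temperature after NADPH regeneration addition. Data normalized to full inhibition by 1.43 uM quinidine.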

Where [16] appears, read: measured here: cell count channel max response.
The mark [17] stands for this setting: measured here: lipid channel max response.

The structures appear in SMILES notation. Results filed as inconclusive are left out. Calls of active or inactive are those of the source. Unless noted, calls follow the shape of the dose curve; as a rule, active = well fitted curve in either direction with a large enough effect (not every such curve was filed as active); inconclusive = small, poorly fitted or top-dose-only effect, or another doubt; inactive = flat fitted curve, though single readings scatter.

Chain of Lysosomal acid glucosylceramidase (Homo sapiens) (P04062 whole entry, looked up): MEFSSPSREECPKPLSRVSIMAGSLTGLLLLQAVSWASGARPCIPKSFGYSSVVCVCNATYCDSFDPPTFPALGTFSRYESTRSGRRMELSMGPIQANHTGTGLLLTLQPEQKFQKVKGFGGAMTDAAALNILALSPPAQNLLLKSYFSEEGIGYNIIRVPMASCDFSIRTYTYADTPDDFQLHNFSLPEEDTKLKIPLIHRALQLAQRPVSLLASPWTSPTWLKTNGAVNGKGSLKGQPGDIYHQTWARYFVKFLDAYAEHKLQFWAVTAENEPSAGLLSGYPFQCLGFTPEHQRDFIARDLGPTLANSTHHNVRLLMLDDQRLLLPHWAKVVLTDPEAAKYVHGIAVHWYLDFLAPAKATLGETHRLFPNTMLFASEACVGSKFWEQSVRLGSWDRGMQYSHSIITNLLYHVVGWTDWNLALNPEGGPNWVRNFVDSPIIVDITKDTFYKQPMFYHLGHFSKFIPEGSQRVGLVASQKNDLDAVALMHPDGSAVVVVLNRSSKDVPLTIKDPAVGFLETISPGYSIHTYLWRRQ
Chain of 3',5'-cyclic-AMP phosphodiesterase 4B (Homo sapiens) (Q07343 whole entry, looked up): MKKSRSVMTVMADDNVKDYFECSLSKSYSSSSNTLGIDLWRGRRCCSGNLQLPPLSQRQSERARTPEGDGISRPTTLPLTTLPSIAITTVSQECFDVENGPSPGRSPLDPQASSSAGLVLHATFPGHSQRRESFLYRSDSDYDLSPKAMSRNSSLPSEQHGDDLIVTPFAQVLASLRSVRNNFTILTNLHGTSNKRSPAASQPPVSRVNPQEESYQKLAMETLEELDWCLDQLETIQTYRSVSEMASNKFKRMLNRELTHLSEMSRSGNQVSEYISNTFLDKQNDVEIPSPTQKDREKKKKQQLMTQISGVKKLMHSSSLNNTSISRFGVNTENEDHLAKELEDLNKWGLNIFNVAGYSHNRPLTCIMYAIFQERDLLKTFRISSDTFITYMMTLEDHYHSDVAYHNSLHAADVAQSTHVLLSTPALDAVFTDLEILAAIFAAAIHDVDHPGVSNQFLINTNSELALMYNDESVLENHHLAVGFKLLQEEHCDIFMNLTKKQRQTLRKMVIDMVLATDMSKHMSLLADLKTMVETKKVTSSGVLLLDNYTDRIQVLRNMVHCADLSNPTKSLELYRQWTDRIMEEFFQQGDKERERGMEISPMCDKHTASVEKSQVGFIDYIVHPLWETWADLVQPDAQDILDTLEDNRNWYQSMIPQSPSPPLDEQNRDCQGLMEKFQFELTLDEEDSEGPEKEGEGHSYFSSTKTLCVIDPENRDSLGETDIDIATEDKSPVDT
Chain of Ubiquitin carboxyl-terminal hydrolase 1 (Homo sapiens) (O94782 whole entry, looked up): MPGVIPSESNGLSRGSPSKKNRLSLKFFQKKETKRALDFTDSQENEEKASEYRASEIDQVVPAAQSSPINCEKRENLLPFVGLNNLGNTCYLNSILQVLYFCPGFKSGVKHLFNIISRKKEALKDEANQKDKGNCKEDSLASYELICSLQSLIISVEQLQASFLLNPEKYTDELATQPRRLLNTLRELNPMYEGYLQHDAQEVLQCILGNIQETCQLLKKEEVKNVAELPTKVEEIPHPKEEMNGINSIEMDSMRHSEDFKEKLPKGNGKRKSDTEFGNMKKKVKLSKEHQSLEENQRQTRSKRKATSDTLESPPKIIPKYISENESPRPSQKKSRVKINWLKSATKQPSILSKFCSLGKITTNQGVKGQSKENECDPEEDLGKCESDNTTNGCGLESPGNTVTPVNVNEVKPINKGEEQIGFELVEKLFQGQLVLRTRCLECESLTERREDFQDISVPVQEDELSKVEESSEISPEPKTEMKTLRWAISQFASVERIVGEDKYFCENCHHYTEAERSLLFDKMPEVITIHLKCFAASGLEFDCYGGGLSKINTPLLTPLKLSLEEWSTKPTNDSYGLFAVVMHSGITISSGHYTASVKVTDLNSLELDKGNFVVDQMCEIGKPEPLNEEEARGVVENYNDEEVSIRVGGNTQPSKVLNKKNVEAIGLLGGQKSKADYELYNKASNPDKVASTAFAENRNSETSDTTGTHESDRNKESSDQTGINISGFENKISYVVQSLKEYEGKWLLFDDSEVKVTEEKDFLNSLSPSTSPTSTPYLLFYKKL
Chain of Cytochrome P450 2D6 (Homo sapiens) (P10635 whole entry, looked up): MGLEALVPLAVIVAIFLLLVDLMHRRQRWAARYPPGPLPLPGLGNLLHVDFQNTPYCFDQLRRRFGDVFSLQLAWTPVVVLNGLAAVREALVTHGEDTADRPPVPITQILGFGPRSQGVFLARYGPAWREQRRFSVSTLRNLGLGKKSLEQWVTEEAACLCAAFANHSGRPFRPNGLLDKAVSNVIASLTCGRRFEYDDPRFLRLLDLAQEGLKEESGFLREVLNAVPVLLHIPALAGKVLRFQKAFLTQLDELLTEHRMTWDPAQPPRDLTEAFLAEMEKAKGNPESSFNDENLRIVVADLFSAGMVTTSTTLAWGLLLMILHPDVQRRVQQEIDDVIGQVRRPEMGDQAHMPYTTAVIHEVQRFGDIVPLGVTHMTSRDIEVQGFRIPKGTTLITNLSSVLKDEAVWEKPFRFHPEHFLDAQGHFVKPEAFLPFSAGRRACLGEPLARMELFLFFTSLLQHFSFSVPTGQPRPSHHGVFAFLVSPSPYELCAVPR

`Cn1cccc1C(=O)N1CCC2(CC1)CN(Cc1ccc(C#N)cc1)C2`: the Potency in experiment [1] was > 11.4 µM (inactive); in [5] it was > 46 µM (inactive). Also, the values for the activity change, negative = inhibition in experiment [2] and in experiment [8] were 6.46% (inactive) and 4.17% (inactive), respectively. Moreover, the Potency entry in experiment [3], in [6] and in experiment [7] was “inactive” in each case. Also, the activity, negative = inhibition in experiment [4] is -7.55% (inactive). Moreover, the results for the max response in experiment [8] (setting [16]) and in experiment [8] (setting [17]) were 20.5% and 25.8%, respectively. In experiment [9], the result was inactive.

`CN1CCCC2(CCN(S(=O)(=O)c3ccccc3)CC2)C1`: the Potency is > 11.4 µM (inactive) in experiment [1], 20 µM (active) in experiment [3] and > 46 µM (inactive) in [5]. In addition, the activity change, negative = inhibition in [2] was 17.6% (inactive); in experiment [8], 2.33% (inactive). The activity, negative = inhibition in experiment [4] was -3% (inactive). Further, the Potency entry in [6] and in experiment [7] was “inactive” each time. The max response in [8] (setting [16]) came to 19.8%; in experiment [8] (setting [17]), 25%. Besides, the outcome in experiment [9] was inactive.

As to `COc1ccccc1CNc1nc(-c2ccccc2CN(C)C)nc2ccccc12`, the Potency in [1] is > 11.4 µM (inactive); in [3] it was 0.794 µM (active); in experiment [10], > 46 µM (inactive); in [5], > 46 µM (inactive). Moreover, the activity change, negative = inhibition in experiment [2] was 16.7% (inactive); in [8], 3.53% (inactive). The activity, negative = inhibition in [4] is -12.4% (inactive). Also, the Potency result in experiment [6], in experiment [11], in [12] and in experiment [14] was “inactive” each time. Moreover, the outcome in experiment [13] and in experiment [9] was inactive. Besides, the max response was -19.9% in experiment [8] (setting [16]) and -15.9% in experiment [8] (setting [17]).

For the compound `CC(C)CN1CCC2(CC1)CCN(S(=O)(=O)c1ccccc1)CC2`, the Potency in experiment [1] is > 11.4 µM (inactive); in experiment [5], > 46 µM (inactive). The activity change, negative = inhibition is -4.17% (inactive) in [2] and 2.93% (inactive) in experiment [8]. Moreover, the Potency result in [3], in experiment [6] and in experiment [7] was “inactive” each time. The activity, negative = inhibition in experiment [4] is -1.58% (inactive). Further, the max response in experiment [8] (setting [16]) was -0.0585%; in experiment [8] (setting [17]), 3.86%. Also, in [9], the result was inactive.

For the compound `COCC(=O)N1CCC2(CCCN(Cc3ccccc3)C2)CC1`, the Potency in [1] was > 11.4 µM (inactive); in experiment [5], > 46 µM (inactive). For the same compound, the results for the activity change, negative = inhibition in [2] and in experiment [8] were -19.3% (inactive) and 2.23% (inactive), respectively. Moreover, the Potency result in experiment [3], in [6] and in [7] was “inactive” each time. Further, in experiment [4], the activity, negative = inhibition was 0.327% (inactive). Further, the max response worked out at 22.3% in experiment [8] (setting [16]) and 27.9% in experiment [8] (setting [17]). In addition, the outcome in [9] was inactive.

`COc1ccc(C(=O)N2CCC3(CCN(Cc4ccccc4OC)CC3)CC2)cc1`: the Potency in experiment [1] was > 11.4 µM (inactive); in experiment [5] it was > 46 µM (inactive). For the same compound, the activity change, negative = inhibition in experiment [2] was -0.655% (inactive); in [8], 2.01% (inactive). The Potency entry in experiment [3], in experiment [6] and in experiment [7] was “inactive” each time. In experiment [4], the activity, negative = inhibition is -4.81% (inactive). For the same compound, the max response was 10.3% in experiment [8] (setting [16]) and 16.6% in [8] (setting [17]). Besides, the outcome in experiment [9] was inactive.

For `CN(C)Cc1ccccc1-c1cc(-n2ccnc2)ncn1`, the Potency in experiment [1] was > 11.4 µM (inactive); in [3], 5.01 µM (active); in experiment [10], > 46 µM (inactive); in experiment [5], > 46 µM (inactive); in experiment [15] it was 2.51 µM (active). Moreover, the activity change, negative = inhibition in [2] is -2.52% (inactive); in experiment [8], 11.3% (inactive). Besides, in experiment [4], the activity, negative = inhibition is 1.39% (inactive). Also, the Potency entry in experiment [6], in experiment [7], in experiment [11], in experiment [12] and in experiment [14] was “inactive” in each case. Further, the outcome in experiment [13] and in experiment [9] was inactive. The max response in experiment [8] (setting [16]) came to 4.13%; in experiment [8] (setting [17]) it was 14.2%.
